# Compound activity: PubChem BioAssay, National Center for Advancing Translational Sciences (NCATS)
# Apoferritin bind – candidate novel general anesthetic via apoferritin binding; P02791; apoferritin/1-aminoanthracene competitive binding, fluorescence; Potency, µM (titrated, usually from 77.5 µM), for the others: top-dose activity change, negative = displacement, usual class: inhibitors; actives 0.074% (n = 350,000); note: % is set by controls: 0 for no effect and ±100 for the full control effect; nearly all actives have a fitted effect of over 20% in size
# Target sequence (P02791 2-175 limits assumed): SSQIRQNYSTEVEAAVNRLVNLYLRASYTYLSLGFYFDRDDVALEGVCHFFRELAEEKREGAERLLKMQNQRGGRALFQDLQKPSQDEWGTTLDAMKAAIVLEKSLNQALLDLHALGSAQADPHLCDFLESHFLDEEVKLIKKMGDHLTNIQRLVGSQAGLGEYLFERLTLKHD
#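 Apoferritin-based anesthetic binding model; compound displacement of fluorescent 1-AMA measured as endpoint fluorescence after 10 minutes at room temperature, scaled to free-ligand and complex controls.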
# S2 tox – cell viability loss in ATXN counter-screen; S2 cells (HEK-293 line with an ATXN2-luciferase reporter) viability, CellTiter-Fluor protease fluorescence, 24 h; Potency, µM (titrated, usually from 56.7 µM), hits mostly cytotoxic; actives 0.49% (n = 400,000); AID 651635; note: nearly all actives have a fitted effect of over 40% in size
# TGFb inhibitor – TGF-b pathway inhibition; actives 1.2% (n = 410,000); HepG2 CAGA-GFP TGF-b/SMAD3 reporter, GFP fluorescence, 18 h; TGF-beta stimulated, 500 pg/mL final; Potency, µM (top dose mostly 46.1 µM), for inactives: at the highest dose activity, negative = inhibition, usual class: inhibitors; note: % is set by controls: 0 for no effect and ±100 for the full control effect; nearly all actives have a fitted effect of over 65% in size
#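 HEPG2 CAGA-GFP cells (1000/well, DMEM with 1% FBS) were pre-incubated 2 h at 37 degrees C, given compound by pin tool, then stimulated with TGF-beta at 500 pg/mL final for 18 h before per-cell GFP fluorescence imaging.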
# ATXN2 expr inh – ATXN2 expression inhibition; actives 0.72% (n = 360,000); Potency, µM (top dose mostly 57 µM), for the others: at the top dose activity change, negative = inhibition, usual class: inhibitors; HEK-293 ATXN2-luciferase reporter, luminescence, 24 h; note: % is set by controls: 0 for no effect and ±100 for the full control effect; nearly all actives have a fitted effect of over 55% in size
#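 ATXN2-luciferase reporter cells (luciferase flanked by upstream and downstream ATXN2 gene portions) were treated 24 h at 37 °C with compounds at up to 57 uM. SteadyGlo luminescence gave expression; GF-AFC fluorescence gave viability.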
# HepG2 tox – HepG2 cytotoxicity, counter-screen for TGF-b inhibitors; HepG2 CAGA-GFP viability, ATP luminescence, 18 h; Potency, µM (titrated, usually from 46.1 µM), for inactives: top-dose activity change, negative = cytotoxicity, hits mostly cytotoxic; actives 0.76% (n = 410,000)
#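 HepG2 CAGA-GFP cells (1000/well, DMEM with 1% FBS) received compound, then TGF-beta at 500 pg/mL final, and were incubated 18 hours at 37 degrees C. Viability was read by CellTiter-Glo luminescence. Media-only wells were set as complete cell-killing and DMSO as no toxicity.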
# Active calls of the source: *; i = inactive; ? = inconclusive; . = not tested or not shown; [ ] = another dose, or the depositor's remark. Compounds with a hit are over-represented: about 2.4% of the library has one in this group of screens. Calls come from the whole dose curve; as a rule, active = well fitted curve in the direction sought with a large enough effect; inconclusive = small, poorly fitted or top-dose-only effect, or another doubt; inactive = no such curve, though single readings can be large; an effect the other way counts as inactive or inconclusive. Potency is the fitted concentration of half-maximal effect.
SMILES,Apoferritin bind,S2 tox,TGFb inhibitor,ATXN2 expr inh,HepG2 tox
Cc1cc(C)cc(N=Cc2ccc([N+](=O)[O-])s2)c1,-19.0%,?,11.2µM*,?,-55.0%
CCC(Oc1ccccc1)C(=O)N(CC)CC(=O)NCc1ccc(F)cc1 (stereo not drawn),.,i,-14.6%,5.8%,-5.1%
Cc1cc(Br)cc(/C=N/NC(=O)c2ccc3c(c2)OCO3)c1O,-7.7%,?,5.62µM*,.,1.78µM*
O[C@@H](COc1cccc2ncccc12)CN1CCN(C2c3ccccc3[C@@H]3[C@H](c4ccccc42)C3(F)F)CC1 (stereo partly drawn),.,25.1µM*,.,?,.
CC(C)Cn1c(=O)c2ccccc2n2c(CCC(=O)Nc3ccc(F)c(F)c3)nnc12,0.6%,.,-12.9%,.,-2.5%
CC(C)c1ccc(NC(=O)c2cc(S(=O)(=O)NC3CCCCC3)ccc2F)cc1,-13.7%,?,?,?,12.6µM*
O=C(Nc1cccc2ncccc12)c1ccc([N+](=O)[O-])o1,-1.4%,i,12.6µM*,21.1%,12.6µM*
N#Cc1c(N)[nH]c(=S)c(C#N)c1-c1ccccc1,-20.0%,i,-0.6%,-3.7%,11.3%
CN1CCN(C(c2ccc(C(F)(F)F)cc2)c2ccc3cccnc3c2O)CC1 (stereo not drawn),-25.8%,?,?,7.94µM*,-26.0%
O=c1[nH]c2ccc(Cl)cc2c(-c2ccccc2)c1SC(=S)N1CCOCC1,?,i,12.6µM*,-6.6%,-65.3%
Nc1ccc(C(=O)NN2C(=O)[C@H](Cl)C2c2ccc(Cl)cc2)cc1 (stereo partly drawn),.,13.4µM*,0.0%,?,-87.8%
Cc1csc2c(N3CCN(C(=O)NC(C)(C)C)CC3)ncnc12,4.3%,i,?,0.0%,-20.7%
C#Cc1cccc(C(=O)NCc2nc(-c3ccccc3NC(C)=O)oc2C)c1,.,i,.,.,.
CC(c1ccccc1)N1C(=O)c2cccnc2C1=O (stereo not drawn),-9.3%,i,2.4%,-8.5%,-2.9%
Cc1ccc2cc(CNC(C)c3cccc4ccccc34)c(N3CCC(O)CC3)nc2c1 (stereo not drawn),.,i,.,.,.
COc1ccccc1CNS(=O)(=O)c1ccc(-c2cnc(C3CC3)o2)cc1,0.9%,?,11.2µM*,-30.1%,28.7%
CC(C)c1ccc(/C=C(\C#N)c2nc(-c3ccc(O)cc3)cs2)cc1,54.1%,i,?,?,17.8µM*
O=[N+]([O-])/C=C/c1cn(Cc2ccc(F)cc2)c2ccccc12,?,?,7.94µM*,?,-58.9%
Cc1ccc(S(=O)(=O)c2ccc([N+](=O)[O-])o2)cc1,.,10.6µM*,10µM*,6.7µM*,-99.8%
OC[C@H]1O[C@H](O[C@]2(CCl)O[C@H](CCl)[C@@H](O)[C@@H]2O)[C@H](O)[C@@H](O)[C@H]1Cl,.,i,.,7.8%,.
C=CC[C@@H]1C=C[C@H](O/N=C2\c3cc(OC)ccc3O[C@H](c3cccc(OC)c3)[C@H]2O)[C@H](CO)O1,5.6%[15.3 µM],.,.,.,.
Cc1cccc(NC(=O)c2ccc([N+](=O)[O-])o2)n1,-5.9%,?,?,-21.5%,25.1µM*
CC1(Cc2ccc(Cl)c(Cl)c2)C(=O)Nc2ccc(S(=O)(=O)NC3CCCCC3)cc21 (stereo not drawn),.,i,12.6µM*,-13.4%,-97.2%
Cc1cccc(C)c1NC(=O)c1ccc([N+](=O)[O-])s1,-19.5%,i,?,.,-88.3%
CCCn1c(=O)c2sccc2n2c(CCCC(=O)Nc3ccc(Oc4ccc(Cl)cc4)cc3)nnc12,?,.,?,.,-28.8%
SMILES,Apoferritin bind,S2 tox,TGFb inhibitor,ATXN2 expr inh,HepG2 tox
CCC(C(=O)Nc1ccc(C)c(Cl)c1)n1c(=O)c(-c2ccccc2NC(C)=O)nc2ccccc21 (stereo not drawn),-10.7%,?,12.6µM*,?,-9.5%
CC(C)=CCC1=C(OCC(=O)O)C(=O)c2ccccc2C1=O,-9.8%,?,14.1µM*,.,11.2µM*
COc1ccc(NC(=O)C(=O)NCCC2CCCCN2S(=O)(=O)c2ccc(F)cc2)cc1 (stereo not drawn),.,i,-17.0%,2.51µM*,4.1%
O=C(C[C@@H]1C/C=C/CC[C@H](Cc2ccc(F)cc2)C(=O)O[C@H](c2ccccc2)CNC1=O)NCCO,.,i,-4.2%,-0.5%,-7.5%
C[C@@H](/C=C/c1ccc2ccccc2c1)C1COC(=O)C[C@H]1O (stereo partly drawn),-20.9%,.,-2.2%,.,3.0%
O=C(C[N+]12CN3CN(CN(C3)C1)C2)c1ccc(Br)cc1,.,.,-3.6%,.,-6.5%
CCCCCCNC(=O)O[C@H]1Cn2c(=O)ccc(=O)n2[C@@H]2CN(S(=O)(=O)c3ccc(C)cc3)C[C@]12O,.,20µM*,?,14.1µM*,-108.5%
NS(=O)(=O)c1ccc(N=Nc2ccc(O)c3ncccc23)cc1,-2.9%,10µM*,8.91µM*,.,6.31µM*
Cc1nc2ccn(Cc3cccs3)c(=O)c2cc1C(=O)N1CCN(c2ccccc2F)CC1,-22.2%,.,20µM*,.,-22.3%
CC(C)(C)CC(=O)OCC(=O)[C@@]12OC(C)(C)O[C@@H]1C[C@H]1[C@@H]3CCC4=CC(=O)C=C[C@]4(C)[C@@]3(F)[C@@H](O)C[C@@]12C,.,i,.,.,.
N/C(=N\S(=O)(=O)c1cc(C(F)(F)F)cc(C(F)(F)F)c1)c1ccc(Cl)cc1,-9.8%,?,10µM*,?,-119.4%
COc1ccc(COC(=O)c2sc3nc4n(c(=O)c3c2C)CCC4)cc1,.,i,16.6%,28.8%,11.3%
CCOc1ccccc1CNC(=O)C1=C(C)C(=O)OC12CCN(C(C)=O)CC2,-2.9%,.,-1.8%,.,20.3%
CCOC(=O)c1c(NC(=O)CSc2nncs2)sc(C)c1-c1ccccc1,-18.4%,i,11.2µM*,-6.4%,-0.1%
COc1ccc(C2CC(=O)Oc3c(C(CCN4CCCC(C)C4)c4ccc(N(C)C)cc4)c(OC)cc(OC)c32)cc1 (stereo not drawn),-10.8%,8.91µM*,-6.2%,-0.8%,-22.4%
C=CC[N@@+]12CC[C@@]34c5ccccc5N5/C=C6/[C@H]7C[C@H]8[C@@]9(CC[N@@+]8(CC=C)C/C7=C/CO)c7ccccc7N(/C=C(/[C@@H](C[C@@H]31)/C(=C\CO)C2)[C@H]54)[C@@H]69,.,i,.,.,.
CC1=NN(c2nc3ccccc3[nH]2)C(=O)/C1=C/N(C)C,-4.0%,i,7.7%,?,1.58µM*
Cc1ccc(NC2=C/C(=N/S(=O)(=O)c3cccs3)c3ccccc3C2=O)cc1,-10.2%,7.94µM*,?,7.94µM*,3.98µM*
Cc1ccc(SCC(=O)NNC(=O)c2cncc(Br)c2)cc1,.,i,14.5%,-10.0%,-3.2%
CCOc1ccc(CN(C)c2nc(-c3cccnc3)nc3ccccc23)cc1OC,-8.2%,?,?,18.9µM*,-29.3%
